Z-score data for 36 molecules are collected here from PubChem BioAssay.

A number with no mark means an inactive call.

This assay is described as follows: E. coli acrAB mutant growth effects, primary screen, E. coli filamentation inducers, strain DRC39, OD650, 48 h (AID 1179).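 Note: screen aims at cell division blockers that make cells filament.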 Particulars: E. coli DRC39 delta-acrAB growth, higher = more signal, called active from +8 up or from −8 down.
On to `Cc1ccc(S[C@]2(C(=O)NC(C)C)CC(=O)N(C(C)C)[C@@H]2c2ccc(CO)cc2I)cc1`, for which the z-score is -0.0992. The figure for `C=C(/C(=C/C[C@@H](OC(C)=O)c1ccc(CO)o1)c1cc(C(=O)OC)ccc1OC)C(C)C` is 0.533; for `COc1ccc(CCNC(=O)[C@@]2(Cc3ccccc3I)c3ccccc3C(=O)N(Cc3ccccc3Cl)[C@H]2c2ccc(CO)cc2)cc1` it is -0.638; for `COCCCNC(=O)[C@@]1(Sc2ccc(C)cc2)CC(=O)N(Cc2ccccc2Cl)[C@@H]1c1ccc(CO)cc1I` it is -0.0682. The result for `COc1cc(C(O)C2C=CC3C(=O)N(Cc4ccccc4)C(=O)C3N2n2cnnc2)cc(OC)c1OC` (stereo unspecified) reads 0.759; that for `[N-]=[N+]=Nc1ccccc1C[C@]1(C(=O)NCc2ccccc2)COC(c2ccc(OCCCO)cc2)=N1`, 0.161. As for `Cc1ccc(S[C@]2(C(=O)NCc3ccccc3)CC(=O)N(Cc3cc(C(F)(F)F)cc(C(F)(F)F)c3)[C@@H]2c2ccc(CO)cc2I)cc1`, the z-score is 0.602. The result for `COc1cc2c(cc1OC)CN(C(=O)[C@@H]1[C@H]3C(=O)O[C@H](c4ccccc4)[C@H](c4ccccc4)N3[C@H](c3ccc(O)cc3)[C@@]13C(=O)Nc1ccc(C#CCCO)cc13)CC2` reads 0.258. Turning to `Cc1ccccc1C(O)C1C=CC2C(=O)NC(=O)C2N1Nc1ccc(Cl)cc1Cl` (stereo unspecified), the z-score was -0.963. The result for `C=CCC(OC(C)=O)[C@@H]1[C@@H](N(Cc2ccc(-c3cccc(C(F)(F)F)c3)o2)C(=O)c2ccc(C)cc2)c2cc(OCCCO)ccc2N1C(=O)Cc1ccc(OC)cc1` (stereo partly specified) reads 1.11; that for `COc1ccc([Si](C)(C)[C@@H]2[C@@H](CC(=O)N3Cc4ccccc4C[C@H]3CO)O[C@]3(C(=O)N(Cc4ccc(N5CCC5=O)cc4)c4ccccc43)[C@H]2C)cc1`, 0.613; that for `Cc1ccc(S[C@]2(C(=O)NC(C)C)CC(=O)N(Cc3ccccc3Cl)[C@@H]2c2ccc(CO)cc2)cc1`, -0.963. The figure for `CCOC(=O)C[C@H]1[C@H](OC(=O)c2ccc(-c3ccccc3)cc2)[C@@H](NC(=O)CC(C)C)c2cc(OCCCO)ccc2N1C(=O)c1ccccc1` is -0.776. The result for `C=C(C(=O)CC[C@H](OC(=O)c1ccccc1-c1ccccc1C(=O)O)c1ccccc1OCCO)C(C)C` reads 0.32. Take `COCCOC(=O)N1C(=O)[C@@]2(c3cc(C#CC4=CCCCC4)ccc31)[C@H](c1ccc(O)cc1)N1[C@H](c3ccccc3)[C@H](c3ccccc3)OC(=O)[C@H]1[C@@H]2C(=O)NC[C@H](O)c1ccccc1`: the z-score is 0.478.

For the molecule `NC(=O)[C@H]1[C@@H]2C(=O)O[C@@H](c3ccccc3)[C@@H](c3ccccc3)N2[C@@H](c2ccc(O)cc2)[C@]12C(=O)Nc1ccc(C#CC3=CCCCC3)cc12`, the z-score was -0.51. `CC1CC/C=C\[C@H]2OC34C=CCN(C(C)(C)C)C(=O)[C@H]3N(C(CO)C(C)C)C(=O)[C@@H]4C2C(=O)O1` (stereo partly specified): the z-score was 0.338. The figure for `O=C(NCCN1CCOCC1)[C@@H]1c2ccccc2C(=O)N(Cc2ccccc2)[C@H]1c1ccc(CO)cc1` is 0.76.

As to `CC(C)CCC[C@@H](C)[C@H]1CC[C@@]2(C)C3=C(CC[C@]12C)[C@@]1(C)CC[C@H](OC(=O)c2ccccc2)C(C)(C)C1CC3` (stereo partly specified), the z-score is 1.57. On to `C[C@]1(C(=O)O)c2ccccc2C(=O)N(Cc2ccc(OC(F)(F)F)cc2)[C@H]1c1ccc(CO)cc1`, for which the z-score was -0.0775.

Turning to `C=CCNC(=O)[C@H]1[C@@H]2C(=O)O[C@@H](c3ccccc3)[C@@H](c3ccccc3)N2[C@@H](c2ccc(O)cc2)[C@]12C(=O)N(C(=O)OCCOC)c1ccc(C#CCC(C(=O)OC)C(=O)OC)cc12`, the z-score is 0.136. As for `CCCNC(=O)[C@@]1(Sc2ccc(C)cc2)CC(=O)N(C(C)C)[C@@H]1c1ccc(CO)cc1I`, the z-score was -0.202. As to `COc1ccc([Si](C)(C)[C@H]2[C@H](CCO)O[C@@]3(C(=O)N(Cc4ccccc4)c4ccc(N5CCOC5=O)cc43)[C@@H]2C)cc1`, the z-score is 0.0981. The figure for `C=CC1c2cc(O)c(OC)cc2CCN1Cc1ccc([N+](=O)[O-])o1` (stereo unspecified) is -0.217; for `CCCCC(=O)N(CCN1CCOCC1)[C@@H]1CC(C(=O)NCCO)=C[C@H](Oc2c(I)cc(CO)cc2OC)[C@H]1O` it is 1.15; for `C=C[C@@H](C)[C@@H](OC(=O)Nc1ccc(SC)cc1)c1ccc(OCCO)cc1` it is -0.504. In the case of `CC(C)C[C@@H]1NC(=O)CNC(=O)[C@@]23C(=O)N[C@@H](Cc4ccccc4)C2[C@H](C)[C@@]2(C)O[C@H]2C3/C=C/C/C=C\CNC1=O` (stereo partly specified), the z-score is 0.394.

For the molecule `Cc1c(NC(=O)/C(C#N)=C/c2ccccc2Cl)c(=O)n(-c2ccccc2)n1C`, the z-score was 1.36. The figure for `COCCCNC(=O)[C@@]1(c2ccc([N+](=O)[O-])cc2)CC(=O)N(C(C)C)[C@@H]1c1ccc(CO)cc1` is -0.0495. On to `C=CCC(OC(C)=O)[C@@H]1[C@@H](N(Cc2cccc3ccccc23)C(=O)c2cccc3ccccc23)c2cc(OCCCO)ccc2N1C(=O)c1ccc2ccccc2c1` (stereo partly specified), for which the z-score was 0.386. The result for `CC(C)C[C@@H]1NC(=O)[C@H]2C[C@@H](C(=O)NCCCCCN)[C@@H](c3cccc(OCCO)c3)N2C1=O` reads 1.61; that for `COC(=O)[C@@]1(Cc2ccccc2)[C@H]2c3cc(C(=O)N4CCCC4)n(CCSCCO)c3C[C@H]2CN1C(=O)c1ccccc1`, -0.853; that for `CCOC(=O)C1=C[C@@H](C(C)(C)C)N(S(=O)(=O)c2ccc(C)cc2)[C@H]1c1ccccc1`, -0.0515. Consider `C=CCN1C(=O)[C@]2(O[C@H](CCO)[C@@H]([Si](C)(C)c3ccc(OC)cc3)[C@@H]2C)c2cc(NC(=O)c3ccc(OC)cc3)ccc21`, for which the z-score is -0.723.

Turning to `COCCOC(=O)N1C(=O)[C@@]2(c3cc(C#Cc4ccc(OC)cc4)ccc31)[C@H](C(=O)NC[C@H](O)c1ccccc1)[C@H]1C(=O)O[C@H](c3ccccc3)[C@H](c3ccccc3)N1[C@@H]2c1ccc(OCCO)cc1`, the z-score is -0.35.

On to `CCc1cccc(NC(=O)O[C@H]2[C@H](OC(=O)Nc3ccccc3)[C@H](OC(=O)Nc3ccccc3)[C@@H](OC)O[C@@H]2CO)c1`, for which the z-score was 0.0166.
